Experimental findings from PubChem BioAssay are described below.

Unmarked numbers belong to inactive results. The source made the active and inactive calls.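 Rule for the calls: active = inhibition above the hit cutoff set in the earlier primary screen (cut at about 27% in these data); inactive = the rest.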

The target in the test is Protein phosphatase methylesterase 1 (Homo sapiens) (UniProt Q9Y570). Nature of the test: human PME-1 methylesterase inhibition confirmation – biochemical, fluorescence polarization, FP-Rh probe, triplicate (AID 2171).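 Note: 0% = enzyme with DMSO and 100% = wells lacking PME-1.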 Particulars: recombinant PME-1, FP-Rh probe fluorescence polarization; at 5.9 µM; hits give high values. In general terms: Polarisation of emitted light reports the rotation of a fluorescent probe.
Sequence of Protein phosphatase methylesterase 1 (Homo sapiens) (Q9Y570 whole entry, looked up): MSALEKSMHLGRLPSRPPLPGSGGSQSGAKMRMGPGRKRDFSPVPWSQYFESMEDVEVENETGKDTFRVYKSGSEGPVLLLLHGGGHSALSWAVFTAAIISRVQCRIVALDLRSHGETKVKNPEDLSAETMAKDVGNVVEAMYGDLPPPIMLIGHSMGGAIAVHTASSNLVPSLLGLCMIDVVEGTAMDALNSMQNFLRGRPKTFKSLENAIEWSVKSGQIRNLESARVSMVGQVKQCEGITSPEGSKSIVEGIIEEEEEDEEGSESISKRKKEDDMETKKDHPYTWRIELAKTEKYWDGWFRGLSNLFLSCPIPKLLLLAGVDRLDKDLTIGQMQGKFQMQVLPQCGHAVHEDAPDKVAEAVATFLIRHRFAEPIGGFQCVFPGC
For the compound `CCOc1ccc2nc(SCC(=O)Nc3ccc4c(c3)OCCO4)[nH]c2c1`, the inhibition was 25.3%. Next, `Cn1nc(-c2ccc(Cl)cc2)nc2c(=O)n(C)c(=O)nc1-2`: 44.8% (active). Under `O=C(OCCOCCN=C1NS(=O)(=O)c2ccccc21)c1ccccc1Br` stands 5.54%; under `COc1ccc2c(Cl)c(C(=O)N/N=C/c3c(C)[nH]c4ccccc34)sc2c1`, 18.5%. Under `O=[N+]([O-])c1ccccc1N/N=C/c1c[nH]c2ccccc12` stands 42.3% (active). Turning to `CCOC(=O)N1CC=C2C(C#N)=C(N)C(C#N)(C#N)[C@H](c3ccccc3OCC)[C@H]2C1`, the inhibition was 90.5% (active). Under `O=C(Nc1ccc([N+](=O)[O-])cc1)Nc1ccc2[nH]c(=O)[nH]c2c1` stands -15.6%. For `O=[N+]([O-])c1cc(Br)c(O)c(/C=N/Nc2nnnn2-c2cccc3ccccc23)c1`, the inhibition was 43.7% (active). Next, `CSC[C@@H]1NC(=S)N(c2ccc(C)cc2)C1=O`: 38% (active); `Fc1cc(F)c2nc(Nc3nc4cc5c(cc4s3)OCO5)sc2c1`: 29.5% (active); `Cc1ccsc1/C=N/n1c(-c2cc(-c3ccccc3)n[nH]2)n[nH]c1=S`: 22%. Next, `CC1=NN(c2ccccc2)C(=O)/C1=C/c1c(O)n(-c2ccc(F)c(Cl)c2)[nH]c1=O`: 49% (active); `Cc1[nH]c2ccccc2c1N=Nc1ccccc1C(=O)O`: 20.8%; `CCN(CC)S(=O)(=O)c1ccc(C)c(NC(=O)COC(=O)c2ccc(C)c(S(=O)(=O)N3CCOCC3)c2)c1`: 49.7% (active).

On to `CN(C)c1ccc(NC(=O)Nc2ccc3snnc3c2)cc1`, for which the inhibition was 21%.

The inhibition is the drop in the measured response relative to a control, in per cent.
